From PubChem BioAssay
Only some compounds are listed: those with a hit (about 9.8% of all), similar ones and a draw of the others.
HTT ATP protect = cytoprotection in Huntington HTT-Q103 PC12 cell model; PC12 HTT-Q103 induced, cytoprotection, ATP luminescence, 40 h; Potency, µM (series often up to 56.4 µM), for the others: cytoprotection (ATP increase), most hits filed as activators; 230,000 compounds, 0.14% hits; further: potency means the concentration at half of the fitted maximal effect; % of control where 0% means no effect; nearly all actives have a fitted effect of over 45% in size
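Compounds added alongside 100 nM tebufenozide, which induces toxic Q103 huntingtin exon 1-GFP in stable PC12 cells; surviving cells quantified by luminescent ATP measurement. Medium: phenol red-free DMEM, 5% equine and 5% calf serum.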
HTT aggregate = inhibitors of mutant huntingtin aggregate formation in PC12 cells; AID 1688; 220,000 compounds, 1.1% hits; PC12 HttQ103-GFP aggregates, Acumen cytometry, 40 h; Potency, µM (top dose mostly 46.1 µM), for inactives: top-dose activity change, negative = inhibition, actives largely listed as inhibitors; further: potency means the concentration at half of the fitted maximal effect; on the % scale 0 is the no-effect control and ±100 the full control effect; nearly all actives have a fitted effect of over 60% in size
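Aggregate formation scored by laser-scanning cytometer (488 excitation, 500–530 emission) in lysed PC12 cells expressing Q103-GFP after 100 nM tebufenozide induction; library tested in dose series, with ATPLite reagent added in the multiplex.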
CBFb RUNX1 block = inhibitors of human CBF-beta and RUNX1 interaction | Q01196+Q13951 | AlphaScreen CBFb-His/RUNX1-biotin binding, biochemical | Potency, µM (doses to about 59.8 µM), inactives show at the highest dose activity, negative = inhibition, hits mostly inhibitors | 230,000 tested, under 10 active | AID 1477; further: % of control where 0% means no effect
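Bead-based AlphaScreen assay; binding partners His-tagged CBF-beta and biotinylated RUNX1 at 30 nM each. Compound exposure 15 min after a 20-min protein preincubation; bead step 90 min; all steps at room temperature.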
JMJD2E inh = blocks human JMJD2E demethylase activity. B2RXH2. JMJD2E catalytic domain, FDH-coupled NADH fluorescence (FDH is formaldehyde dehydrogenase). Potency, µM (highest dose often 57.1 µM), inactives show at the top dose activity change, negative = inhibition, actives largely listed as inhibitors. 230,000 compounds, 1.6% hits. AID 2147; active means well fitted inhibition curve with a large enough effect, not every such curve was filed as active; inconclusive means small, poorly fitted or top-dose-only effect, or another doubt; inactive means no such curve, though single readings can be large or run the other way;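 further: potency means the concentration at half of the fitted maximal effect; 0% = wells with enzyme and -100% = buffer wells without enzyme; nearly all actives have a fitted effect of over 50% in size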
ALDH1A1 inh = blocks purified human ALDH1A1 activity. 220,000 compounds, 7.3% hits. Purified ALDH1A1, NADH fluorescence, propionaldehyde substrate. P00352. Potency, µM (series often up to 75.3 µM), for inactives: at the highest dose activity, negative = inhibition, usual class: inhibitors; active means well fitted inhibition curve with a large enough effect, not every such curve was filed as active; inconclusive means small, poorly fitted or top-dose-only effect, or another doubt; inactive means no such curve, though single readings can be large or run the other way;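 further: potency means the concentration at half of the fitted maximal effect; plate controls were no enzyme wells and a reference inhibitor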
Target sequence (P00352 whole entry, looked up): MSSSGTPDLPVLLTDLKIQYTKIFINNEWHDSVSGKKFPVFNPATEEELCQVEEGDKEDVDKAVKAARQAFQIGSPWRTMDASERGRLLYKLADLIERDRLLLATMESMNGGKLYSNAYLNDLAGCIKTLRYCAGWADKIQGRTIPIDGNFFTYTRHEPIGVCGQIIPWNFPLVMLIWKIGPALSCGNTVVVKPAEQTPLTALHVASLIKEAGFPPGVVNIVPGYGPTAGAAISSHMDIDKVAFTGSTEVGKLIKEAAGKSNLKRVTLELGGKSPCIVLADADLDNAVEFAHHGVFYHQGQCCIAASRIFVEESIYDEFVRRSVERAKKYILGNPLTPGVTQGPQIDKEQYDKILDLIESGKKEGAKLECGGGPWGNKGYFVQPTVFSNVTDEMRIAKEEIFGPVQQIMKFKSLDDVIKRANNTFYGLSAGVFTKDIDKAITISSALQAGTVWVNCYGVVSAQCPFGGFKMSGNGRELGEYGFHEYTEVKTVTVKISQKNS
HPGD inh = inhibitors of human 15-hydroxyprostaglandin dehydrogenase (HPGD). 150,000 compounds, 4.3% hits. P15428. Potency, µM, for inactives: top-dose activity change, negative = inhibition, usual class: inhibitors. purified HPGD, NADH fluorescence kinetic, PGE2 substrate; active means well fitted inhibition curve with a large enough effect, not every such curve was filed as active; inconclusive means small, poorly fitted or top-dose-only effect, or another doubt; inactive means no such curve, though single readings can be large or run the other way; further: potency means the concentration at half of the fitted maximal effect; on the % scale 0 is the no-effect control and ±100 the full control effect
Target sequence (P15428 whole entry, looked up): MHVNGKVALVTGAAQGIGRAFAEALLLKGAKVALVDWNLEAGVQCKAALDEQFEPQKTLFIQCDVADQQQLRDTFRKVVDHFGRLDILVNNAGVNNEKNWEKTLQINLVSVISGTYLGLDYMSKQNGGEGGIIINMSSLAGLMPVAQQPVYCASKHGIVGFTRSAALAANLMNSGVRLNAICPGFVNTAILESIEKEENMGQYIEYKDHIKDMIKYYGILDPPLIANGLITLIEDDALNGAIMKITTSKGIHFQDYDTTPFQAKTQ
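NADH formation kinetics: reaction with 30 uM PGE2 and 1 mM NAD+ (final), 20 nM enzyme, Tris-HCl pH 8 with Tween 20, after 15 min compound preincubation at room temperature. Fluorescence change, last versus first of five reads.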
* = called active by the depositor; ? = inconclusive; . = not tested or not shown; [ ] = remark or other dose. Unless noted, the call rests on the fitted dose curve; in most records, active means well fitted curve in the direction sought with a large enough effect; inconclusive means small, poorly fitted or top-dose-only effect, or another doubt; inactive means no such curve, though single readings can be large; an effect the other way counts as inactive or inconclusive.

SMILES	HTT ATP protect	HTT aggregate	CBFb RUNX1 block	JMJD2E inh	ALDH1A1 inh	HPGD inh
COc1ccc(C)cc1-n1nnnc1SCC(=O)NNC(=O)c1ccc([N+](=O)[O-])cc1	-10.7%[10 µM]	5.5%[9.22 µM]	-17.4%	-0.4%	3.16µM*	-18.7%
COC(C(=O)Nc1ccc(F)cc1F)c1ccccc1 (stereo not drawn)	-6.7%	-9.4%	7.5%	0.7%	-7.4%	-2.4%
CC(Sc1nc(N(C)C)nc(N2CCOCC2)n1)C(=O)Nc1ccccc1 (stereo not drawn)	-5.4%[1.9 µM]	-4.6%	1.2%	3.9%	2.9%	0.2%
O=C1c2ccccc2C(=O)N1Cc1ccccn1	.	22.5%	0.0%	11.2%	?	.
CCOC(=O)C1(CCCc2ccccc2)CCN(C(=O)CCC2=NNC(=O)CC2)CC1	-14.1%[10 µM]	14.6%[9.22 µM]	10.0%	-12.4%	2µM*	.
COc1cccc(OC)c1C(=O)NC(=S)Nc1cc(-c2nc3ccccc3[nH]2)ccc1Cl	-38.2%[10 µM]	-5.8%	-4.7%	-24.1%	22.4µM*	-18.5%
Nc1cccc(-n2cccc2)c1	-9.3%[10 µM]	-13.6%[9.22 µM]	-16.3%	-20.2%	9.7%	.
COC(=O)CC1C(=O)NCCN1C(=S)NC(=O)c1sc2ccccc2c1Cl (stereo not drawn)	-7.5%[10 µM]	.	-12.8%	-11.2%	12.6µM*	.
COc1ccc(C2Nc3ccc4ccccc4c3-c3c2c(=O)oc2ccccc32)cc1 (stereo not drawn)	-63.3%	27.8%	-10.8%	3.16µM*	?	?
c1ccc2c(Cn3nnc4ccccc43)cccc2c1	-10.7%	-19.7%	11.7%	-4.6%	?	28.2µM*
COc1cc(O)c(/C=N/NC(=O)c2ccncc2)c(OC)c1[N+](=O)[O-]	?	11.9%	?	22.4µM*	3.6%	.
O=C(Nc1ccc2c(c1)OCCO2)c1ccc(Br)o1	-66.4%	12.1%	2.4%	-0.5%	?	28.2µM*
N#CC1=C2N=C(N)c3ccccc3N2C2=C(C(=O)CCC2)C1c1ccc(F)cc1 (stereo not drawn)	15.5%[10 µM]	-10.9%[9.22 µM]	-13.0%	-1.5%	.	.
CC(NC(=O)c1ccc(Br)cc1)c1ccccc1 (stereo not drawn)	.	-0.8%	8.0%	-3.9%	11.2µM*	-6.3%
COc1ccc(/C=N/N=C2\SC(CC(=O)O)C(=O)N2c2ccccc2)cc1 (stereo not drawn)	19.2%[10 µM]	-2.4%	1.5%	-11.4%	20µM*	-14.2%
CC(=O)Nc1ccc(N/C=C/C(=O)C(C)(C)C)cc1	16.2%	27.2%	2.3%	?	22.4µM*	?
Cc1[nH]c2ccccc2c1C(=O)COC(=O)C1CC(=O)N(Cc2ccco2)C1 (stereo not drawn)	-19.2%	-12.5%	-1.9%	8.5%	?	-9.6%
Fc1ccc(Nc2nnc(C(F)(F)F)s2)cc1	-3.0%[10 µM]	4.5%[9.22 µM]	12.4%	2.6%	8.4%	.
Cc1ccc(C)c(NC(=O)c2cnn3ccccc23)c1	-103.4%	12.6µM*	-1.0%	0.2%	-1.6%	-9.6%
CCOC(=O)N1CCN(CC(O)c2ccc3c(c2)CCN3)CC1 (stereo not drawn)	11.8%[0.074 µM]	9.8%	4.5%	3.1%	17.8µM*	.
C/C(=N\NC(=O)COc1ccccc1)c1ccc(O)cc1	-2.8%[10 µM]	-6.9%[9.22 µM]	-1.0%	-11.7%	?	.
COC1=C(Nc2ccc(O)cc2)C(=O)c2ccccc2C1=O	7.5%[10 µM]	15.4%	?	10µM*	17.8µM*	28.2µM*
CCOC(=O)c1sc(NC(=O)CCN2CCCCCC2)c(C(=O)OCC)c1C	-58.8%	30.7%	1.4%	?	2.51µM*	.
CC1CCCN(C(=O)c2ccc3nc[nH]c3c2)C1 (stereo not drawn)	-4.0%[10 µM]	-4.5%	2.2%	5.7%	?	2µM*
O=C(CSc1nnc(-c2ccncc2)o1)N1CCCCCC1	-2.1%[10 µM]	-9.9%[9.22 µM]	3.0%	-2.3%	-3.4%	.
SMILES	HTT ATP protect	HTT aggregate	CBFb RUNX1 block	JMJD2E inh	ALDH1A1 inh	HPGD inh
CCCCCCCN1C2=NCCCN2c2ccccc21	-19.7%[10 µM]	-2.8%[9.22 µM]	6.2%	-7.2%	?	.
O=C(CCC(=O)c1cccs1)Nc1ccc(F)c(F)c1F	4.5%	13.8%	1.5%	?	?	-16.2%
CCOC(=O)c1nn(-c2ccc(OC)cc2)c(=O)c2c(N)scc12	3.4%[10 µM]	-11.4%	-8.0%	?	8.91µM*	-26.2%
O=C(N/N=C/c1ccccc1O)c1ccncc1	-77.7%	?	.	.	.	.
O=C(O)C1C2C=CC(C2)C1C(=O)NC1CCS(=O)(=O)C1 (stereo not drawn)	18.5%[10 µM]	6.0%	9.8%	0.4%	22.4µM*	-11.5%
CCOC(=O)c1c(N2C(=O)C=CC2=O)sc(C)c1C	-6.4%[10 µM]	?	6.5%	1.1%	0.501µM*	2µM*
O=c1[nH]ncc(N2CCCCCC2)c1Cl	8.8%[10 µM]	8.6%[9.22 µM]	-0.6%	6.3%	10µM*	.
COc1c(C)cc(C(=O)C2CCCN(C(=O)c3snnc3C)C2)cc1C (stereo not drawn)	4.7%[10 µM]	2.5%[9.22 µM]	15.6%	-5.9%	?	.
COc1ccccc1/C=C/C(=O)Oc1cccc2cccnc12	6.7%	-2.9%	7.6%	?	?	.
O=C(c1ccccc1)c1ccc(N2CCNCC2)cc1	-14.0%	-6.4%	5.2%	4.2%	28.2µM*	-6.1%
O=C(COc1cccnc1[N+](=O)[O-])Nc1cc(S(=O)(=O)N2CCCCC2)ccc1Cl	14.4%[10 µM]	-14.1%[9.22 µM]	15.9%	-4.8%	.	.
NC(N)=Nc1nc2ccccc2o1	7.8%[10 µM]	-2.2%[9.22 µM]	0.4%	3.0%	.	.
O=C(Cn1cnc2sc(-c3ccccc3)cc2c1=O)NCc1ccco1	-25.3%[1.9 µM]	21.2%	?	?	?	15.8µM*
COc1cc(OC)c(OC)cc1/C=N/Nc1nc2ccccc2[nH]1	2.9%[10 µM]	-0.9%[9.22 µM]	-7.9%	-2.1%	8.9%	.
CCOc1ccc(NC(=S)Nc2ccc(OCC)cc2)cc1	?	0.0%	0.5%	6.0%	4.3%	.
CCOC(=O)C(C)(C)N(Cc1cccc(C)c1)S(=O)(=O)c1cccc([N+](=O)[O-])c1	-2.8%[10 µM]	-17.5%	2.5%	-4.4%	17.8µM*	-8.7%
CC(C(=O)c1c[nH]c(C(N)=O)c1)c1ncc(C(F)(F)F)cc1Cl (stereo not drawn)	-16.9%	?	-3.2%	-6.1%	13.2%	.
